Here are results for 9 compounds from PubChem BioAssay.

The experiment deals with Follistatin (Homo sapiens) (UniProt P19883). Description: FST protein binding to printed compounds – biochemical, small-molecule microarray, 635/667 nm fluorescence, primary screen (AID 1132). As to conditions: 635 nm fluorescence, higher = more signal.
Sequence of Follistatin (Homo sapiens) (P19883 whole entry, looked up): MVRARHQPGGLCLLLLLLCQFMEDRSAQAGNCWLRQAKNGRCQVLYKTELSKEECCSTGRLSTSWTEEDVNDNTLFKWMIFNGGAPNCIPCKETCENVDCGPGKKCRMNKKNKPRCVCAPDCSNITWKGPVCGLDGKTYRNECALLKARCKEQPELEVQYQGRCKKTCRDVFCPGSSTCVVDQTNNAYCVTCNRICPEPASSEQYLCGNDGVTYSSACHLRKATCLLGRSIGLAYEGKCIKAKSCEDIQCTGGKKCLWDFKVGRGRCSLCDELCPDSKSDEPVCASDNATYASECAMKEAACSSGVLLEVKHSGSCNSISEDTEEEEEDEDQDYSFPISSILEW
Take `CN(C)C(=O)[C@@]1(Cc2ccccc2)COC(c2ccc(OCCCO)cc2)=N1`: the composite z-score was -0.13.

Compound `CO[C@H]1O[C@H](CO)[C@@H](OC(=O)CCc2ccccc2)[C@H](OC(=O)c2cc3ccccc3[nH]2)[C@H]1OC(=O)c1cc2ccccc2[nH]1` showed a composite z-score of 1.26. The same measure for `CN1C(=O)C2C=CC(C(O)c3cc(C(F)(F)F)cc(C(F)(F)F)c3)N(Nc3ccccc3)C2C1=O` (centres undefined): -0.101; for `COCCOC(=O)N1C(=O)[C@@]2(c3cc(C#CCCO)ccc31)[C@H](C(N)=O)[C@H]1C(=O)O[C@H](c3ccccc3)[C@H](c3ccccc3)N1[C@@H]2c1ccc(OCCO)cc1`: 1.09; for `COCCOC(=O)N1C(=O)[C@@]2(c3cc(C#Cc4ccc(OC)cc4)ccc31)[C@H](C(=O)NC[C@H](O)c1ccccc1)[C@H]1C(=O)O[C@H](c3ccccc3)[C@H](c3ccccc3)N1[C@@H]2c1ccc(OCCO)cc1`: 1.29.

Compound `COCCOC(=O)N1C(=O)[C@@]2(c3cc(C#CCNC(N)=O)ccc31)[C@H](c1ccc(OCCO)cc1)N1[C@H](c3ccccc3)[C@H](c3ccccc3)OC(=O)[C@H]1[C@@H]2C(N)=O` returned a composite z-score of 0.926. As to `CC(=O)NCCCC[C@@H]1NC(=O)[C@H]2C[C@@H](C(=O)NCCCCCNC(=O)CS)[C@@H](c3cccc(OCCO)c3)N2C1=O`, the composite z-score was found to be 1.33. The same measure for `O=C1O[C@H](c2ccccc2)[C@H](c2ccccc2)N2[C@H]1[C@@H](C(=O)N1CCCCCCC1)[C@]1(C(=O)Nc3ccc(C#CC4(O)CCCCCC4)cc31)[C@H]2c1ccccc1OCCO`: 1.62; for `COCCCNC(=O)[C@@]1(c2ccc([N+](=O)[O-])cc2)CC(=O)N(CC23CC4CC(CC(C4)C2)C3)[C@@H]1c1ccc(CO)cc1I`: 1.16.
